Experimental data taken from PubChem BioAssay (NCI).
About 83,000 compounds went through this panel and 20% of them were active in at least one assay; those are over-represented in the sample as a whole.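 Testing used 96-well plates and a 48-hour single-concentration exposure. Example: -40 means 40% of the starting cells died.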 Unmarked numbers belong to inactive results. Calls of active or inactive are those of the source. The calls were made as follows: active = growth percent below 10; inactive = the rest.

Assays:
Test in all cases: NCI-60 one-dose screen, 48 h (100 = growth as untreated, 0 = no growth, -100 = all killed)
Conditions in all cases: 10 µM unless noted
T-47D breast = system: T-47D breast
MDA-MB-435 melanoma = system: MDA-MB-435 melanoma
SW-620 colon = system: SW-620 colon
MCF7 breast = system: MCF7 breast
HCT-116 colon = system: HCT-116 colon
HCC-2998 colon = system: HCC-2998 colon
KM12 colon = system: KM12 colon
BT-549 breast = system: BT-549 breast

| SMILES | growth (T-47D breast) | growth (MDA-MB-435 melanoma) | growth (SW-620 colon) | growth (MCF7 breast) | growth (HCT-116 colon) | growth (HCC-2998 colon) | growth (KM12 colon) | growth (BT-549 breast) |
| --- | --- | --- | --- | --- | --- | --- | --- | --- |
| COC(=O)[C@@H]1[C@H](O)[C@H](C)[C@H](O)[C@H](C)/C=C\C=C(C)C(=O)Nc2c(C)c(OC(C)=O)c3c(c2O)C(=O)C(C)=C2OCOC(=C23)C(C)=C[C@@](C)(O)[C@H](O)[C@@H](C)[C@H]1OC(C)=O | 118% | 122% | 117% | 104% | 55.8% | 118% | 119% | – |
| CC(=O)N1CCN(CCNC(=O)n2cc(-c3ccncc3)c(-c3cc(O)cc(Cl)c3)n2)CC1 | 100% | 49.3% | 76.8% | 93.4% | 43.6% | 122% | 91.3% | – |
| CC(=O)Nc1nc(C)c(C(=O)NNC(=O)Nc2ccccc2)s1 | 91.1% | 128% | 100% | 100% | 102% | 104% | 98.6% | – |
| COc1ccc(CN2C(=O)/C(=C\C(=O)c3ccc(OCCN4CCCCC4)cc3)c3ccccc32)cc1 | 15.5% | – | -39.9% (active) | 20.3% | – | 94.9% | 89% | 81.5% |
| CC(=O)Nc1nc(C)c(C(=O)N/N=C/N2CCCCC2)s1 | 98.4% | 125% | 106% | 94.8% | 55.8% | 20.3% | 128% | – |
| C/C=C/C/C=C/[C@H](C)C[C@H](O)[C@@H]1C[C@@H]2O[C@H]2/C=C/[C@@H]2OC(C)(C)O[C@H]2/C=C/C[C@H](C)CC(=O)O1 | -4.89% (active) | 77.1% | 56.8% | 45.1% | 18.6% | 71.9% | 31.7% | – |
| O=C(Nc1ccc(-n2cc(-c3ccncc3)c(-c3ccc(Cl)c(O)c3)n2)cc1)Nc1cc(C(F)(F)F)cc(C(F)(F)F)c1 | 23.8% | 6.62% (active) | 26.1% | 11% | 10.5% | 36.1% | – | – |
| OCCN1CCN(CC/C=C2/c3ccccc3Sc3ccc(C(F)(F)F)cc32)CC1 | 62.5% | – | 83.5% | 56.6% | 41.5% | 21.4% | 63.4% | 75.2% |
| Nc1cc(N)c2nc(NCCc3ccc(Cl)c(Cl)c3)cnc2c1 | -27.2% (active) | – | 51.3% | -43.5% (active) | – | 44.7% | 35.6% | 96.6% |
| COC(=O)c1cc(O)c2cc3c(cc2c1-c1cc(OC)c(OC)c(OC)c1)OCO3 | 25.9% | 2.84% (active) | 17.8% | 21.9% | 20.8% | 52.3% | 25.7% | – |
| CC(=O)Nc1nc(C)c(C(=O)N/N=C/N2CCOCC2)s1 | 102% | 127% | 107% | 98.6% | 93.8% | 157% | 105% | – |
| COc1cc(-c2nn(-c3ccc(NC(=O)Nc4ccc(Cl)c(Cl)c4)cc3)cc2-c2ccncc2)ccc1Cl | 47.5% | 29.1% | 35.2% | 28.4% | 13.4% | 21.8% | 16.1% | – |
| CCOC(=O)c1sc(NS(=O)(=O)c2ccccc2)nc1C | 111% | 126% | 111% | 96.2% | 57.9% | 27.5% | 129% | – |
| COc1ccc(C(=O)NCCNc2nccc(-c3c(-c4ccc(F)cc4)nc4sccn34)n2)cc1 | 58.2% | 43.6% | 52.3% | 25.1% | 31.8% | 97% | – | – |
| Nc1cc(N)c2nc(-c3ccccc3)c(NCCc3ccc(Cl)c(Cl)c3)nc2c1 | -11.5% (active) | – | -86.7% (active) | -2.91% (active) | -90.8% (active) | -94.9% (active) | -83.4% (active) | -70.4% (active) |
| O=S(=O)(O)CCI | 99.4% | 114% | 102% | 98.3% | 98.3% | 110% | 114% | – |
| O=C(Nc1ccc(-n2cc(-c3ccncc3)c(-c3ccc(Cl)c(O)c3)n2)cc1)c1cc(C(F)(F)F)cc(C(F)(F)F)c1 | 47.9% | 52.5% | 81.4% | 30.3% | 33.6% | 74.2% | 28% | – |
| O=C(c1ccccc1)c1ccccc1-c1ccccc1 | 27% | -22.2% (active) | 15.8% | 18.1% | 14% | 47.1% | 29.5% | – |

| SMILES | growth (T-47D breast) | growth (MDA-MB-435 melanoma) | growth (SW-620 colon) | growth (MCF7 breast) | growth (HCT-116 colon) | growth (HCC-2998 colon) | growth (KM12 colon) | growth (BT-549 breast) |
| --- | --- | --- | --- | --- | --- | --- | --- | --- |
| N#Cc1c2ncccc2c2nnc3cc(Cl)c(Cl)cc3n12 | 60.4% | 106% | 78.7% | 38.9% | 78.7% | 75.6% | 89% | – |
| Cc1ccccc1-n1c(C)nc2cc(NC(=O)c3ccc(Cl)cc3)ccc2c1=O | 29% | 43.7% | 86% | 57.8% | 74.8% | 80.9% | 76.6% | – |
| CC(CCN1CCN(CCC(C)CC(C)(C)C)C1CC(C)CC(C)(C)C)CC(C)(C)C (stereo not given) | 91.8% | 104% | 89.4% | 95.7% | 60.9% | 78.2% | 91% | – |
| COc1ccc(Nc2c3ccccc3nc3ccccc23)cc1 | 30.6% | – | 24.2% | 11.5% | 13% | 46% | 37.6% | 42.2% |
| O=c1c2c(c3ccccc3n1-c1ccccc1)NC(=S)NC2c1ccc(Cl)cc1 (stereo not given) | 67.4% | 30.4% | 57.1% | 60% | 16.1% | 35.7% | – | – |
| CCN(CC)CCOC(=O)c1cccnc1 | 96.6% | – | 103% | 95.1% | 98.1% | – | 103% | 105% |
| COc1ccc2cn3c4ccc(O)cc4[nH]c(=O)c3c2c1 | 33.9% | -37.7% (active) | 11.3% | -5.85% (active) | 10.6% | 19.3% | 11.9% | – |
| COc1ccc2c(c1)cn1c3ccc(O)cc3[nH]c(=O)c21 | 37.2% | 1.04% (active) | 8.4% (active) | -4.36% (active) | -85.4% (active) | 11.8% | 9.45% (active) | – |
| CC1(C)N=C(N)N=C(N)N1c1cccc(CCCCOc2ccccc2)c1 | 37.7% | – | 12.6% | 1.62% (active) | – | 27.1% | 15.9% | 35.7% |
| Cc1nc(NC(=O)NC2CCCCC2)sc1C(=O)NN | 112% | 115% | 106% | 105% | 83.8% | 162% | 102% | – |
| CCOc1ccc(Br)cc1/C=C(\C#N)c1ccc([N+](=O)[O-])cc1 | 66.4% | – | 86.6% | 23.4% | 67.9% | – | 94.5% | 96.5% |
| Cc1ccc(NCc2cn(-c3ccc(C(=O)O)cc3)nc2-c2ccc(C(=O)O)cc2)cc1 | 98.6% | – | 110% | 93.6% | – | 101% | 93.9% | 108% |
| CC(=O)NNC(=O)c1sc(NC(C)=O)nc1C | 76.5% | 110% | 96.9% | 87.4% | 90.5% | 73.8% | 105% | – |
| CC(=O)N1CCN(CCNC(=O)n2cc(-c3ccncc3)c(-c3ccc(O)c(Cl)c3)n2)CC1 | 112% | 103% | 130% | 102% | 111% | 118% | 103% | – |
| COc1cc(-c2nn(-c3ccc(NC(=O)c4ccc(Cl)c(C(F)(F)F)c4)cc3)cc2-c2ccncc2)ccc1Cl | 26.7% | 24.3% | 6.21% (active) | 21% | 9.19% (active) | 31.8% | – | – |
| COC(=O)C(Cc1cnc[nH]1)N1CC(=O)N2[C@@H](c3ccccc3)SC[C@H]2C1=O (stereo not given in full) | 108% | 103% | 108% | 106% | 103% | 99.6% | 108% | – |
| C/C=C/C/C=C/[C@H](C)C[C@H](O)[C@@H]1C[C@@H]2O[C@H]2/C=C/[C@H](O)[C@@H](O)/C=C/C[C@H](C)CC(=O)O1 | 69.9% | 117% | 94.1% | 83.7% | 70.6% | 95.1% | 80.2% | – |
